# Source: PubChem
# TRHR agonist-1: activates the human TRH receptor; TRHR cells, calcium flux fluo-8, FDSS agonist mode; activation, % at 2 µM; actives 0.18% (n = 360,000); AID 493084; in the data active = activation above about 30%; note: 0% is about no effect
# Target sequence (P34981 whole entry, looked up): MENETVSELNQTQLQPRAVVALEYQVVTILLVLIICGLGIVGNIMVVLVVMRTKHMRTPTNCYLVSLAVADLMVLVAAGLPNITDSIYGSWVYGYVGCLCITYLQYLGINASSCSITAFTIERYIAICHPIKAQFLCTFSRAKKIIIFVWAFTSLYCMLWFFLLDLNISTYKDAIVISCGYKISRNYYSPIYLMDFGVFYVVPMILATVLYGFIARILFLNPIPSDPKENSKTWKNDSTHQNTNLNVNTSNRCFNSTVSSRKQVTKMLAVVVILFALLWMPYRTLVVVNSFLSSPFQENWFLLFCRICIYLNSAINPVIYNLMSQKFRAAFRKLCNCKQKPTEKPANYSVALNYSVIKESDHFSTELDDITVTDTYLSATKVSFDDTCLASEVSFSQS
#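 Read-out: compound-evoked intracellular calcium rise in TRHR cells, fluo-8 dye, kinetic FDSS fluorescence at 1 s/cycle following a 10-cycle baseline. Cells cultured overnight before dye loading (30 min–1.5 h, RT).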
# D1 agonist: agonists of human D1 dopamine receptor; P21728; AID 504660; actives 1% (n = 360,000); HEK293 T-REx D1 cells, calcium flux, agonist mode; activation, % at 2 µM; in the data active = activation above about 30%; note: 0% is about no effect
#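 Inducible HEK293 T-REx D1 cells, force-coupled to calcium signalling, were plated at 4000 cells/well with tetracycline and held overnight at 30 C. After no-wash calcium dye loading, compound-evoked calcium rise over 180 s flagged agonists.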
# D1 antag: antagonists of human D1 dopamine receptor; P21728; HEK293 TREx D1 cells, calcium flux, dopamine EC80; active compounds read low; activity change, negative = inhibition, % at 10 µM; actives 3.2% (n = 360,000); in the data active = activity change below about -30%; note: % is set by controls: 0 for no effect and ±100 for the full control effect
#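 Tetracycline-induced HEK293 T-REx cells with force-coupled D1 receptor were loaded with a no-wash calcium dye. Compound was added after a 10 s baseline and read kinetically for 180 s; EC80 dopamine was then added and calcium flux followed another 180 s.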
# TRHR enhancer-1: TRH receptor (human) allosteric enhancement | P34981 | TRHR cells, fluo-8 calcium fluorescence, EC20 TRH enhancement | enhancement, % at 2 µM | actives 0.66% (n = 360,000) | AID 493056; in the data active = enhancement above about 30%; note: 0% is about no effect
#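 Enhancer read-out: after compound pinning and an initial kinetic agonist-mode read, an EC20 of TRH (10 nM final) was injected and fluo-8 calcium signal (Ex 480/Em 530) followed at 1 s/cycle for 100 cycles in TRHR-expressing cells.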
# D1 potentiator: human D1 dopamine receptor positive modulation | actives 0.036% (n = 360,000) | P21728 | potentiation, % at 10 µM | AID 504651 | HEK293 TREx D1 cells, calcium flux, dopamine EC20 potentiation; in the data active = potentiation above about 30%; note: 0% is about no effect
# TRHR enhancer-2: confirmation of human TRH receptor allosteric enhancers; AID 493076; activity change, negative = inhibition, % at 46.1 µM; shares compounds with TRHR enhancer-1; 970 tested, under 10 active; TRH receptor cell assay, enhancer confirmation qHTS;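 note: compound effect scored on response to added TRH at EC20 of 10 nM; 0% is about no effect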
# TRHR agonist-2: confirmation of human TRH receptor agonists. TRHR-expressing cells, agonist activation read-out. shares compounds with TRHR enhancer-1. actives 8% (n = 970). Potency, µM (series often up to 46.1 µM), without a hit: at the highest dose activation, usual class: activators. AID 493078; note: potency is the fitted concentration of half-maximal effect; 0% is about no effect; nearly all actives have a fitted effect of over 75% in size
# The depositor's hits bear a star; u = inconclusive; x = no result given. Most compounds without a hit are left out; they make up all but 4.6% or so of the library. Unless noted, calls come from the whole dose curve; as a rule, active = well fitted curve in the direction sought with a large enough effect; inconclusive = small, poorly fitted or top-dose-only effect, or another doubt; inactive = no such curve, though single readings can be large; an effect the other way counts as inactive or inconclusive.
SMILES,TRHR agonist-1,D1 agonist,D1 antag,TRHR enhancer-1,D1 potentiator,TRHR enhancer-2,TRHR agonist-2
Cn1nc(C(=O)OCC(=O)Nc2ccc(Cl)cc2Cl)c2ccccc2c1=O,0,0,1,42*,-10,-2,-1%
O=C(c1cc2ccccc2o1)N(Cc1nnc(-c2ccccc2Cl)o1)C1CC1,0,4,3,-2,-1,x,x
CCOc1ccccc1NC(=O)c1ccccc1-c1nc(-c2ccccc2OC)no1,-2,1,-18,-10,0,x,x
COc1ccc(/C=N/n2c(-c3ccccc3)n[nH]c2=S)cc1,0,1,-1,49*,-7,8,6%
Cc1cc(Oc2c(C(F)(F)F)oc3c(CN4CCC(C)CC4)c(O)ccc3c2=O)cc(C)c1Cl,0,-1,-7,10,-4,x,x
CCOC(=O)N1CCN(C(=O)CN(c2cccc(Cl)c2C)S(=O)(=O)c2ccc(C)cc2)CC1,-1,-3,12,-1,0,x,x
COc1cc(/C=C2\SC(=S)N(Nc3ncc(C(F)(F)F)cc3Cl)C2=O)ccc1O,47*,97*,9,26,-1,1,u
Cn1ccc2cc(S(=O)(=O)N3CCN(C(=O)Nc4cccc(F)c4)CC3)ccc21,-1,0,-26,-6,-1,x,x
O=C(Nc1ccccc1C(=O)Nc1ccccc1)c1ccccc1F,0,2,-9,48*,-2,u,1%
COc1ccc(C(CNC(=O)CCNS(=O)(=O)c2ccc(Br)cc2)N2CCCC2)cc1 (stereo unspecified),0,48*,-63*,48*,-8,-6,5%
Oc1ccc2ccccc2c1/C=N/Nc1nnc(-c2ncc[nH]2)c2ccccc12,46*,36*,18,13,-4,u,23µM*
Cc1ccc(C(=O)N2CCC(C(=O)NCc3cccnc3)CC2)cc1,0,-1,5,-1,-2,x,x
COCCNS(=O)(=O)c1cc(OC)ccc1OC,1,0,x,-6,4,x,x
Cc1ccc(Cc2nc3ccccc3nc2SCC(=O)Nc2ccc3c(c2)OCO3)cc1,0,0,-11,-7,-1,x,x
O=C(Cc1ccc(Cl)cc1)Nc1ccccc1C(=O)N1CCCC1,0,10,6,70*,-4,u,-1%
CCN(C(=O)COC(=O)Cn1c(C)csc1=O)c1c(N)n(Cc2ccccc2)c(=O)[nH]c1=O,0,-1,51,1,-6,x,x
CCN(c1ccccc1)S(=O)(=O)c1cccc(C(=O)NCc2cccnc2)c1,-1,8,2,10,4,x,x
Cc1ccc(NC(=O)C2CCC(N3C(=O)C4CCCCC4C3=O)CC2)cc1 (stereo unspecified),0,2,-4,5,-6,x,x
CNC(=O)C(=O)Nc1c(C)cc(C)cc1C,-1,4,-36*,41*,1,1,6%
Cc1ccccc1N1CCN(C(=O)CN2C(=O)c3ccccc3C2=O)CC1,0,5,-20,0,-7,x,x
NS(=O)(=O)c1ccc(C(=O)Nc2ccc(-c3nc4cccnc4s3)cc2)cc1,1,1,13,44*,9,-9,1%
COc1cc(OC)c(NS(=O)(=O)c2c(C)[nH]c(=O)[nH]c2=O)cc1Cl,0,1,-4,-12,5,x,x
O=P(CCCO)(Cc1ccccc1)Cc1ccccc1,0,2,-8,-3,-3,x,x
CCOC(=O)c1sc(NC(=O)CCc2ccccc2)nc1C,-2,6,-2,5,-3,x,x
C/C(=N\NC(=O)c1nn(C)c(C)c1Br)c1ccc(NC(=O)C2CCCC2)cc1,0,1,-11,-7,-1,x,x
SMILES,TRHR agonist-1,D1 agonist,D1 antag,TRHR enhancer-1,D1 potentiator,TRHR enhancer-2,TRHR agonist-2
O=C(COc1ncnc2ccccc12)NCCc1ccccc1,0,2,-44*,58*,-10,-2,-1%
Cc1ccc2c(CC(=O)OCC(=O)N(CC(C)C)c3c(N)n(Cc4ccccc4)c(=O)[nH]c3=O)coc2c1,0,4,-16,49*,-3,0,u
Cc1cccc(NC(=O)c2oc3ccccc3c2NC(=O)c2cc(=O)c3ccccc3o2)c1,0,3,-8,7,-1,x,x
COc1ccc(-c2cc(C(F)F)nc(-n3nc(C)cc3C)n2)cc1,-1,6,-60*,53*,-14,-9,2%
CCOC(=O)c1sc(NC(=O)c2c(C)nn(Cc3ccccc3)c2C)cc1C,0,3,-45*,-4,-19,x,x
CCOc1cc(/C=C(/C#N)C(=O)Nc2ccc(O)cc2)cc(Br)c1O,40*,48*,9,-4,-5,9,21µM*
O=C(Nc1ccc(S(=O)(=O)Nc2nccc(C3Cc4ccccc4C(=O)O3)n2)cc1)c1ccccc1 (stereo unspecified),0,-2,-4,43*,-3,-5,1%
CCCn1c(CCC(=O)Nc2cccc(C)c2C)nc2cccnc21,-2,2,2,0,-2,x,x
CCCC(=O)NCCCc1nc2ccccc2n1C(C)C,0,1,-24,47*,-12,-2,1%
NC(=O)c1ccc(F)cc1,2,4,4,59*,-4,6,-1%
O=C(Cc1ccccc1)NC1CCN(Cc2ccccc2)CC1,0,6,-4,61*,4,1,-1%
CC(=O)Nc1ccc(CN2CCCC(C(=O)c3cccc(C(F)(F)F)c3)C2)cc1 (stereo unspecified),3,10,-2,1,-5,x,x
Cc1ccc2oc(=O)c3cc(C(=O)NCCc4ccc(Cl)cc4)sc3c2c1,0,2,3,3,2,x,x
COc1ccc(NS(=O)(=O)c2ccc(N3CCCC3)c(NC(=S)Nc3ccc(SC(F)F)cc3)c2)cc1,0,13,-42*,65*,-4,2,-1%
S=C(Nc1ccc(Cl)cc1)N1CCN(C2CCCCC2)CC1,0,7,8,53*,-2,4,8%
COc1ccc(Cc2nc3ccc(C(=O)N(C)CCn4ccnc4)cc3o2)cc1OC,-3,8,3,41*,-3,0,-1%
Cc1ccccc1C(=O)Oc1cc(-c2ccc3c(c2)OCO3)cc(=O)c2c(C)oc(C)c12,0,0,-3,5,-2,x,x
COc1cc(OC)cc(C(=O)NC2CCCN(Cc3ccc(Cl)cc3)C2)c1 (stereo unspecified),0,1,-4,2,-1,x,x
O=C(CSc1nnc(Cc2ccccc2)n1Cc1ccccc1)NCc1ccco1,0,2,-6,-1,4,x,x
CC(=O)N1CCc2cc(Br)cc(S(=O)(=O)CCC(=O)NCc3ccc(F)cc3)c21,0,6,-8,-2,2,x,x
